Measurements reported in PubChem BioAssay AID977607 (Broad Institute, 2014).
Among all 1,500 compounds or so, about 460 (31%) were called active. About 1% were inconclusive and are not listed.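 Rule for the calls: active = curve reaches 40% activation over neutral controls at an AC40 no higher than the top valid tested concentration; inconclusive = no clear call, values can overlap the other calls; inactive = signal moving opposite to the expected increase, and the rest.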 Only a sample is shown. Results with a measured potency or affinity are listed apart.

Test: activators of glucose-dependent insulin secretion, dose response, cell-based, INS-1E, Gaussia luciferase, luminescence, cherry-pick, set 2 (AID 977607);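 note: 0% = median of the plate neutral control wells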
Conditions: INS-1E GLuc insulin secretion reporter, 2-3 h, hits give high values; at 35 µM, 100% = signal doubled over neutral wells unless noted

Max activation, inactive:
COc1ccc(CCNC(=O)CCn2c(=O)c3cccn3c3cccnc32)cc1OC 27.2% [at 11 µM, 100% = signal doubled over neutral wells], Cc1cc(=O)n(Cc2ccccc2)c2ccccc12 22.3%, CCCn1c(O)c(N=NC(=O)c2cccnc2)c2cc(Br)ccc21 -23%, Cc1ccc(S(=O)(=O)Nc2nc(C)cc(NN)n2)cc1 -19.8% [at 0.015 µM, 100% = signal doubled over neutral wells], COc1ccc(N/C=C/C(=O)c2ccc(Cl)cc2)cc1 -21.2% [at 0.42 µM, 100% = signal doubled over neutral wells], Cc1c(C)c2c(OCC(=O)O)cc3c(c2oc1=O)CCC(C)(C)O3 -24.4% [at 0.135 µM, 100% = signal doubled over neutral wells], COc1cc2c(cc1OC)C(Cc1ccc(O)cc1)NCC2 (stereo not drawn) 24.7% [at 0.0016 µM, 100% = signal doubled over neutral wells], COc1cc2c(cc1OC)C(Cc1ccc(O)cc1)N(C)CC2 (stereo not drawn) -15.9% [at 0.0016 µM, 100% = signal doubled over neutral wells], O=C(NCCC1CCCCN1S(=O)(=O)c1ccc(F)cc1)C(=O)NCc1cccnc1 (stereo not drawn) -23.5% [at 1.2 µM, 100% = signal doubled over neutral wells], COc1ccc2oc(-c3ccncc3)cc(=O)c2c1 16.4%, COc1ccc(C(=O)Cc2cc3cccc(OC)c3oc2=O)cc1 -21.5% [at 0.0016 µM, 100% = signal doubled over neutral wells], O=C(NCc1ccccn1)c1ccccc1OCc1ccc(Cl)cc1Cl -25.4%, COc1ccc2oc(=O)c(C(=O)NCc3ccccn3)cc2c1 -9.33% [at 1.2 µM, 100% = signal doubled over neutral wells], COc1ccc(Cc2nnc(-c3ccccc3)o2)cc1 24.7% [at 0.42 µM, 100% = signal doubled over neutral wells], COc1cc(CN(C)c2ccc(S(=O)(=O)N3CCCC3)cn2)ccc1OC(F)F -33.3% [at 11 µM, 100% = signal doubled over neutral wells], CCN1CCN(CC(=O)Nc2ccc(C(C)=O)cc2)CC1 -17% [at 1.2 µM, 100% = signal doubled over neutral wells], O=C(NC(=S)Nc1cccc2[nH]ncc12)c1ccccc1 -16.1% [at 1.2 µM, 100% = signal doubled over neutral wells], COc1ccc(C(=O)/C=C2/c3ccccc3CC(C)(C)N2C)cc1OC -35.3% [at 1.2 µM, 100% = signal doubled over neutral wells], COc1ccc(C(=O)c2sc(Nc3ccccc3)nc2N)cc1OC 39.1% [at 3.8 µM, 100% = signal doubled over neutral wells], CC(C)COC(=O)N1C[C@H](O)C[C@H]1C(=O)Nc1ccc(Cl)cc1 -12.6% [at 0.015 µM, 100% = signal doubled over neutral wells], Cc1ccc(-c2nc3c(=O)n(C)c4ccccc4c3o2)cc1 27.7% [at 0.42 µM, 100% = signal doubled over neutral wells], O=C(Nc1ccc(NC(=O)c2cccs2)cc1)c1ccc2c(c1)OCO2 -18.9% [at 3.8 µM, 100% = signal doubled over neutral wells], O=C(Nc1ccc2oc(-c3cccnc3)nc2c1)c1ccc2c(c1)OCCO2 21%, CN1CCCCCC1C(=O)N1CCC(N2CCC(C(=O)N3CCOCC3)CC2)CC1 (stereo not drawn) -16.3%, CCOC(=O)c1ccc(S(=O)(=O)N2CCC(C(=O)Nc3nnc(C)o3)CC2)cc1 -12.8% [at 0.0016 µM, 100% = signal doubled over neutral wells], O=C(Nc1nnc(-c2ccc(F)cc2)s1)C1CCN(S(=O)(=O)c2ccc(Cl)cc2)CC1 18.7%, COc1ccccc1N(CC(=O)NCC1CCCO1)C(=O)CNS(=O)(=O)c1ccc(Cl)cc1 (stereo not drawn) -20% [at 0.42 µM, 100% = signal doubled over neutral wells], Fc1ccccc1-c1nnc2ccc3ccccc3n12 -19.8% [at 0.135 µM, 100% = signal doubled over neutral wells], C[C@@H]1CN([C@H](C)CO)C(=O)CCCn2nncc2CO[C@H]1CN(C)C(=O)Nc1ccnc(N2CCOCC2)c1 -14% [at 0.015 µM, 100% = signal doubled over neutral wells], COc1ccc(C(=O)Nc2ccccc2C(=O)NCC2CCCO2)cc1 (stereo not drawn) 6.34%, COc1ccc(NC(=O)C2(c3ccc(NC(=O)c4ccc(OC)cc4)cc3)CCCC2)cc1 -18.4% [at 0.005 µM, 100% = signal doubled over neutral wells], COc1ccc(CCN2CC(=O)NC(=O)C2)cc1OC -13.9% [at 3.8 µM, 100% = signal doubled over neutral wells], CCN(c1ccccc1)c1nc(Cl)nc2c1cnn2C 28.8%, COCc1ccc(C(=O)NC2CCSc3ccccc32)cc1 (stereo not drawn) -17.7%, COc1ccc(-c2ccc(=O)n(CC(=O)NC3CCc4ccccc43)n2)cc1OC (stereo not drawn) 20.7% [at 11 µM, 100% = signal doubled over neutral wells], CCCc1cc(=O)oc2cc(C)cc(OCC(=O)Nc3ccc(S(N)(=O)=O)cc3)c12 24.1% [at 1.2 µM, 100% = signal doubled over neutral wells], Cn1c(=O)c(=O)n(C)c2cc(S(=O)(=O)N3CCN(c4ccc(F)cc4)CC3)ccc21 -17.9% [at 0.046 µM, 100% = signal doubled over neutral wells], CSc1ccc2nnc(-c3cccc(F)c3)n2n1 16.4%, COc1cccc(-c2cc(C(F)(F)F)nc(-n3cncn3)n2)c1 -20.7%, CC(C)CC#Cc1ccc([C@H]2[C@H]3CN(C(=O)c4cnccn4)CC(=O)N3[C@H]2CO)cc1 35.4% [at 0.015 µM, 100% = signal doubled over neutral wells], CCN(Cc1ccncc1)C(=O)c1cccc(S(=O)(=O)N2CCCCC2)c1 -18% [at 1.2 µM, 100% = signal doubled over neutral wells], COc1ccccc1CNC(=O)CCS(=O)(=O)Cc1ccc(C)cc1 -17.3%, Cc1ccc(NC2c3ncccc3C(=O)N2C2CCCCC2)cc1 (stereo not drawn) 28.1%, COc1ccc(C2=Nn3c(nnc3-c3ccccc3OC)SC2)cc1OCC1CC1 -35.7%, COc1ccc(C(O)c2nccc3cc(OC)c(OC)cc23)cc1OC (stereo not drawn) 44.3% [at 3.8 µM, 100% = signal doubled over neutral wells], COc1ccc(C2=Nn3c(nnc3-c3ccccc3OC)SC2)cc1OC1CCOC1 (stereo not drawn) 43.3% [at 1.2 µM, 100% = signal doubled over neutral wells], COc1ccc(-c2nnc(-c3cccs3)o2)cc1OC 29.4%, COc1ccc(CO/N=C/c2c(C)[nH]c(=O)[nH]c2=O)cc1 16.7%, COC(=O)C1C(=O)NC(SC)=C(C#N)C1c1ccccc1 (stereo not drawn) -22.6% [at 0.015 µM, 100% = signal doubled over neutral wells], O=C1N(c2ccccc2)c2ccccc2[C@]12C[C@H](O)CO2 -20.7% [at 0.135 µM, 100% = signal doubled over neutral wells], O=C(COc1ccc(Cl)cc1)NCCS(=O)(=O)N1CCN(c2ccccc2F)CC1 -18.1% [at 0.135 µM, 100% = signal doubled over neutral wells], COc1ccc(OC)c(C2=Nn3c(nnc3-c3ccncc3)SC2)c1 12.7%, C[C@@H]1O[C@H](C2CCCC2)CC2=C1C(=O)OC(C)(C)O2 18% [at 1.2 µM, 100% = signal doubled over neutral wells], CC[C@@H]1CC2=C(C(=O)OC(C)(C)O2)[C@H](c2ccc(F)cc2)O1 23.8% [at 3.8 µM, 100% = signal doubled over neutral wells], C=CCNc1nc(Cl)nc(Nc2ccc(OC)cc2)n1 50.7%, CCOc1cc(/C=C(\CC(=O)O)c2nc3ccccc3s2)ccc1OC -15% [at 0.005 µM, 100% = signal doubled over neutral wells], c1ccc(-c2ccccc2OCCN2CCCCC2)cc1 -15.6% [at 0.015 µM, 100% = signal doubled over neutral wells], C/C=C1\COC(C(=O)NCc2ccccc2)(C(F)(F)F)C=C1C=C1CCCCC1 (stereo not drawn) -27% [at 11 µM, 100% = signal doubled over neutral wells]
